In PubChem BioAssay:

Test: blockers of RIG-like receptor reporter activation – cell-based, Sendai virus stimulus, luciferase, 10K MLSCN set, TLR/RLR signaling modifier project, primary screen (AID 602276);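 further: firefly luciferase from ISG56 promoter only with Renilla not read in this screen; 0% = Sendai virus plus DMSO and 100% = medium plus DMSO without virus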
Conditions: HEK293 RL24 IRF3 luciferase reporter, at 10 µM, hits give high values;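 active means inhibition at or above 50% at 10 µM; inactive means inhibition below 50%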

inhibition, inactive:
O=C(Cc1ccc(S(=O)(=O)N2CCCC2)s1)Nc1nc2c(s1)CCCC2 -11%
Cn1nnnc1SCC(=O)NCc1ccco1 -10.5%
COc1cc(Cn2c(C(=O)O)cc3sccc32)cc(OC)c1OC 14.9%
CCOCCCNC(=O)CCNS(=O)(=O)c1ccc(C)cc1 -17.9%
COc1ccc2c(c1)CCc1c(C(=O)N3CCCc4ccccc43)noc1-2 -24%
COc1ccc(OC)c(NC(=O)C2CCN(c3cc(-c4ccccc4)nc4ncnn34)CC2)c1 15%
CC(C)C12CN3CC(C(C)C)(CN(C1)C3c1ccc3c(c1)OCO3)C2=O (stereo not given) 11.3%
C/C(CC(O)(/C=N/O)c1ccccc1)=N\O (stereo not given) 14.3%
CCCCc1oc2ccccc2c1C(=O)c1cc(I)c(OCCN(CC)CC)c(I)c1 9.88%
Cn1cc(C(=O)NC2CCCCCCC2)c(=O)c2cc(S(=O)(=O)N3CCCC3)ccc21 10.2%
Cc1ccc(C2C(C#N)=C(N)Oc3cc4c(cc32)OCO4)cc1 (stereo not given) 24.6%
CN(C)S(=O)(=O)c1ccc(C(=O)N2CCC(c3nc4ccccc4o3)CC2)cc1 10.5%
O=C(CN1CCC(n2nnc3cc(F)ccc32)CC1)Nc1ccc2c(c1)CCC2 14.8%
CCOC(=O)CSc1nnc(CNC(=O)c2cccs2)n1-c1cc(OC)ccc1OC 0.513%
Cc1cnc(C(=O)NCCc2ccc(S(=O)(=O)NC(=O)NC3CCCCC3)cc2)cn1 12.9%
